Screening results deposited in PubChem by several laboratories.
Most compounds without a hit are left out; they make up all but 2.2% or so of the library.
M18AAP inhibitor: blocks P. falciparum M18 aspartyl aminopeptidase; recombinant PfM18AAP, H-Glu-NHMec fluorogenic cleavage; 1.2% of 290,000 active; inhibition, % at 7.35 µM;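 active = inhibition above the campaign mean inhibition over all tested compounds plus 3 SD, cut at about 28% in these data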;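 also: 0% = plate median of test compound wells and 100% = 2 mM ZnCl2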
GC-B act: GC-B (human) receptor activation; HEK293-GC-B cells, CNP EC30, cGMP TR-FRET; 0% at EC30 CNP, 100% saturating CNP; P20594; 0.11% of 370,000 active; AID 1920062; activation, % at 10 µM;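 active = activation at 10 µM reaching about 35% in either raw or pattern-adjusted values, limit read from the data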
Target sequence (P20594 whole entry, looked up): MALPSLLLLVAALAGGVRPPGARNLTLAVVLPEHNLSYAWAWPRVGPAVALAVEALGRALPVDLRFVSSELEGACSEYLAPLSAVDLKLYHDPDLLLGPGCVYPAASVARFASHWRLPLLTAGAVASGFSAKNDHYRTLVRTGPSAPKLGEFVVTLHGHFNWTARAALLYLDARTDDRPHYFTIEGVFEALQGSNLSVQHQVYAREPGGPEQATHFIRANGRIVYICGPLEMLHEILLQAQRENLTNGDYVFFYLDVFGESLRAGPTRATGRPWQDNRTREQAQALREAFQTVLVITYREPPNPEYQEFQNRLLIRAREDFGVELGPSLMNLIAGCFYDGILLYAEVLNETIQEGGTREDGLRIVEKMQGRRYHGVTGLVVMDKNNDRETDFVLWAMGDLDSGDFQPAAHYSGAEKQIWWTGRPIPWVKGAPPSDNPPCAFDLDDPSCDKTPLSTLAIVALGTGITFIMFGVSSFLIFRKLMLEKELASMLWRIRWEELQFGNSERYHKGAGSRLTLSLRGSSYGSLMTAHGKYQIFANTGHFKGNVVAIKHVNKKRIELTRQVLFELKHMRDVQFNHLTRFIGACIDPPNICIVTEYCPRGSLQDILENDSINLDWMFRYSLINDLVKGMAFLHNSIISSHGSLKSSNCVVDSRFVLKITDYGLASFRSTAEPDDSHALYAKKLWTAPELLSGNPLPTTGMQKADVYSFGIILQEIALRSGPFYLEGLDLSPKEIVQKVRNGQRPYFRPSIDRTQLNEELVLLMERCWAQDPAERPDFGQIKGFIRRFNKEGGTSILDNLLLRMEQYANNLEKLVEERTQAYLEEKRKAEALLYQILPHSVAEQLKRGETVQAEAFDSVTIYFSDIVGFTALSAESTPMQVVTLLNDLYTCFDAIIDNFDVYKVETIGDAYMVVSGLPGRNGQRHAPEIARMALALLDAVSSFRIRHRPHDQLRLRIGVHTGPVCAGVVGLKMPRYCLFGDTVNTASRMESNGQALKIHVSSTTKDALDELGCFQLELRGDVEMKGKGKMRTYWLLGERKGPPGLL
GC-A act: GC-A (human) enzyme activation | activation, % at 10 µM | 0.14% of 370,000 active | HEK293 GC-A cells, cGMP TR-FRET, EC30 ANP; 0% at EC30 ANP, 100% saturating ANP | AID 1671463; in the data active = activation above about 40%
PLC-gamma1 inh: blocks human PLC-gamma1 enzyme activity; P19174; purified PLC-gamma1, fluorogenic substrate, fluorescence; inhibition, % at 12.2 µM; 0.84% of 370,000 active; in the data active = inhibition above about 9.5%
Rce1 inh: blocks yeast Ras-converting enzyme; Q03530; yeast membranes, quenched prenylated peptide cleavage fluorescence; calls only; 0.27% of 290,000 active; AID 2563;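 active = fall in fluorescence gain of 50% or more versus controls, with final raw signal at or below 3038400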;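 also: plate controls were neutral control wells for no effect and wells lacking membranes for full effect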
PLC-beta3 inh: blocks human PLC-beta3 enzyme activity; Purified PLC-beta3, fluorogenic substrate, fluorescence; 0.18% of 370,000 active; AID 720704; inhibition, % at 12.2 µM; in the data active = inhibition above about 11%;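 also: 0% = median of compound wells on plate and 100% = full blocker control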
* hit, by the source's call; i = inactive; . = no result shown; + = active, no number.

SMILES	M18AAP inhibitor	GC-B act	GC-A act	PLC-gamma1 inh	Rce1 inh	PLC-beta3 inh
CCN(C(=O)[C@@H]1CC(=O)O[C@@H]1c1ccccc1)c1ccccc1	.	-2.1	-2.0	-3.1	.	0.7
COC(=O)[C@]12C[C@H](CC(=O)N3CCSCC3)C(=O)N(CCC3=CCCCC3)C1=C[C@H](C(C)C)O[C@@H]2C1CC1	.	3.5	-0.5	2.6	.	4.3
O=C(O)CCCCCCNS(=O)(=O)c1ccccc1	-5.4	-0.8	4.4	4.0	i	2.2
COc1ccc(OC)c(C2CC(=O)N3CN(c4ccccc4F)CSC3=C2C#N)c1 (stereo not given)	28.3*	5.8	0.0	-5.5	i	-5.2
CCn1c(SC(=O)NC2CCCCC2)nnc1-c1cccs1	46.9*	11.7	17.2	-85.5	i	-126.0
C=C1C(=O)[C@]23C[C@H]1CC[C@H]2[C@]1(C)CCC[C@@](C)(C(=O)OC)[C@H]1C[C@@H]3O	.	38.0*	18.7	-0.6	.	-0.7
Cc1cccc(NC(=O)c2cccc3c2-c2ccccc2C3=O)c1C	.	9.0	0.0	-2.2	.	-2.0
CC1CCCN(CCC(=O)c2ccccc2)C1 (stereo not given)	.	-1.3	66.7*	1.1	.	3.7
CC(C)CNC(=S)NNC(=O)CC(C)O (stereo not given)	35.0*	-1.7	3.4	2.4	i	2.4
COC(=O)C[C@H]1CC[C@@H]2[C@@H](COc3ccc(NC(=O)C4CCCCC4)cc3C(=O)N2C)O1	.	16.4	0.0	2.6	.	5.9
N#Cc1c(C(F)(F)F)cc(-c2ccc(F)cc2)nc1SCC(=O)O	3.5	1.9	1.0	-6.5	i	-7.0
COc1ccc(NC(=O)CN(C)C(=O)C2CC(=O)N(CCc3ccc(OC)c(OC)c3)C2)cc1 (stereo not given)	.	10.4	2.1	4.2	.	-2.1
CC(C)(C)C(=O)Cn1ncc(Cl)c(Cl)c1=O	-12.9	-7.7	42.2*	0.3	i	3.0
CC1(C)Oc2cc(N)c([N+](=O)[O-])cc2O1	20.0	3.5	1.7	32.5*	i	10.2
Cc1ccc(N2C(=O)C3Sc4[nH]c(=O)sc4C(c4ccccc4)C3C2=O)cc1 (stereo not given)	24.5	1.6	0.7	-1.4	.	-5.5
Cc1c(NC(=O)c2cc3c(s2)-c2ccccc2OC3)cccc1[N+](=O)[O-]	-0.7	59.4*	38.9	-5.3	i	-5.5
CCOC(=O)c1[nH]cnc1N=Nc1c(O)ccc2ccccc12	2.3	38.1*	36.1	-20.0	i	-20.9
O=C(Nc1nc2ccccc2s1)c1ccc(F)cc1	5.9	-0.4	13.8	-4.6	i	-7.2
CCn1c(=O)n(CC)c2cc(N3CCCC3)c(NC(=O)c3cccc(OC)c3)cc21	20.5	2.9	1.6	-77.4	i	-110.4
COC(=O)c1ccccc1NC(=O)NCc1cccnc1	0.7	5.3	-4.6	-5.8	+	-0.6
Cn1cc(C(=O)c2ccc(Cl)cc2Cl)cc1C(=O)N/N=C(\N)COc1ccc(Cl)cc1	-0.4	-4.3	4.4	3.3	i	-8.1
COc1ccc(-n2c(C)cc(/C=N/Nc3nnc(C)n3N)c2C)cc1	48.0*	1.0	-1.4	0.9	i	0.1
Nc1cc(=O)[nH]c(SCc2ccc(Cl)cc2)n1	1.2	0.0	-3.6	1.3	i	2.3
Cn1cc(C(=O)c2ccc(Cl)cc2Cl)cc1C(=O)N/N=C(\N)COc1ccc(Cl)cc1Cl	-7.4	-1.9	-0.5	11.9*	i	-0.7
N#Cc1ccccc1NCCCN1CCC(C(O)(c2ccccc2)c2ccccc2)CC1	.	-25.7	-18.9	-5.8	.	-6.8
SMILES	M18AAP inhibitor	GC-B act	GC-A act	PLC-gamma1 inh	Rce1 inh	PLC-beta3 inh
CC(=O)Nc1ccc(-c2ccnc3c2CC(C)(C(=O)Nc2ccccc2)O3)cc1 (stereo not given)	.	-1.9	-1.1	-0.1	.	1.7
C[N+]1(CCC(=O)c2ccccc2)CCCCC1	-0.1	0.1	72.5*	3.9	i	-0.1
Cc1ccc(-c2cc3nc(-c4ccco4)cc(N4CCN(Cc5ccoc5)CC4)n3n2)cc1	.	-9.7	-0.5	i	.	i
CC(C)c1ccc(/C=c2\sc3nc(-c4ccncc4)nn3c2=O)cc1	-16.7	-18.4	41.0*	2.0	i	-2.3
CCCCNC(=S)N=Nc1c(O)n(Cc2ccccc2)c2ccccc12	-7.8	4.5	4.5	6.1	+	4.1
Cn1cc(CNC(=O)c2cc(COc3ccc4c(c3)CCCC4)on2)cn1	29.5*	0.4	2.9	-1.9	i	-9.3
CC(C)C[C@H](NC1(C(=O)NCCc2c[nH]c3ccccc23)CCOCC1)C(=O)NCCCc1ccccc1	.	-4.7	-1.1	5.5	.	-0.5
COc1ccc(-c2cn3ccccc3n2)cc1[N+](=O)[O-]	2.7	-1.7	-4.1	1.7	+	4.4
CCCCCCCCCCCCCCCC[n+]1ccc(/C=N/O)cc1	-4.9	1.2	-18.9	17.1*	.	4.9
COc1ccc(S[C@]2(C(=O)N3CCN(c4ncccn4)CC3)CC(=O)N(C(=O)/C=C/c3ccccc3)[C@@H]2c2ccc(OC)cc2)cc1	.	1.7	-3.4	5.7	.	1.1
Cc1cc(C(=O)Nc2ccc(Cl)c(Cl)c2)n(-c2ccccc2)n1	.	-3.7	-1.2	-0.5	.	1.1
CCOC(=O)Cn1nnc(-c2ccc([N+](=O)[O-])cc2)n1	-4.6	-0.3	-2.8	9.6*	i	-8.1
COc1ccc(OC)c(/C=N/c2oc(-c3ccco3)c(-c3ccco3)c2C#N)c1	17.5	4.3	9.6	-25.0	+	-39.1
COC(=O)COc1ccc2c(-c3ccc(OC)cc3)cc(=O)oc2c1	1.1	22.5	60.9*	-4.1	i	-5.5
Cc1sc2ccccc2c1CNC[C@H]1O[C@@H](n2ccc(N)nc2=O)[C@H](O)[C@@H]1O	.	0.0	-1.2	4.5	.	1.1
Cc1ccccc1NC(=O)CCS(=O)(=O)c1ccccc1	.	2.1	3.2	-1.5	.	0.2
CC(C)C(=O)Oc1ccc(CO)cc1[C@H](CCN(C(C)C)C(C)C)c1ccccc1	.	-15.1	-25.9	3.1	.	2.9
Fc1ccccc1CNc1nc(-c2cccnc2)nc2ccccc12	4.5	35.8*	31.6	-9.7	i	-19.9
CCn1c(SCC(=O)NC2CCCCC2)nnc1-c1cccs1	-8.3	-5.8	2.6	-1.4	i	6.1
CCCCOCCCNC(=O)C[C@H]1C[C@@]2(C(=O)OC)C(=C[C@H](C(C)C)O[C@@H]2C2CC2)N(CCC2=CCCCC2)C1=O	.	-4.0	-3.5	6.5	.	2.6
CC(Cc1cccs1)NC(=O)Nc1ccc([N+](=O)[O-])cc1 (stereo not given)	2.0	-7.2	-3.7	5.5	+	4.8
O=C(O)c1cc(C(=O)O)cc(-c2ccc(/C=c3/sc4nc5ccccc5n4c3=O)o2)c1	21.2	.	.	.	.	.
O=C(NC(=S)N1CCN(c2ccc(O)cc2)CC1)c1cccs1	30.9*	-2.5	-8.6	-2.5	i	-7.0
